# Measurements as given in PubChem BioAssay (Tox21).
# Activity calls are given as the source filed them. Calls follow the shape of the dose curve; as a rule, active = well fitted curve in the direction sought with a large enough effect in the repeat runs; inconclusive = weak or mixed curves; inactive = flat fitted curve, though single readings scatter. Positions of bridges follow the written chain, without caps; N, C: chain ends. Non-standard residues stand in square brackets, D forms with d. Residues, ends and D or L forms follow the SMILES beside them. *: point of attachment. Dab(CH2SO3H) = N[C@@H](CCNCS(=O)(=O)O)C(=O)O; X3 = CC[C@@H](C)CCCCC(=O)*; Dab = NCC[C@H](N)C(=O)O
# Experiment: qHTS assay to test for compound auto fluorescence at 590 nm (red) in HEK293 cells (AID 720679)
# Conditions: red autofluorescence 540/590 nm; series mostly up to 46 µM; fluorescence, % of fluorescent control: at the top concentration
# Source text: National Center for Advancing Translational Sciences [NCATS]
# NIH Chemical Genomics Center [NCGC]
# U.S. Environmental Protection Agency [EPA]
# National Institutes of Environmental Health Sciences [NIEHS]
# National Toxicology Program [NTP]
# U.S. Food and Drug Administration [FDA]
# Compound auto fluorescence often interferes with screening of the compound library against various biological targets and signaling pathways. Some of these compounds may have fluorophoric properties. Such properties may interfere with the assay outputs resulting in false positives and/or negatives. To decrease such complications and ensure the compound activities are relevant in terms of biological response, the Tox21 10K compound library was screened for auto fluorescence.
# From the fluorophores used as reporter signals in our screening assays, the auto fluorescence equivalencies of compounds against three fluorophores have been evaluated: Triamterene, Fluorescein and Rose Bengal sodium for blue, green and red fluorescence, respectively. The fluorescence intensities were measured using Excitation/Emission wavelengths at 405/460nm, 485/535nm and 540/590nm for blue, green and red labels, respectively. This assay includes the red fluorescence data.
# Tox21 Assay Protocol Summary:
# 2,000 HEK293 cells in 5 uL of culture medium containing 10% dialyzed FBS per well were dispensed into black wall/clear bottom 1536-well plates using a Multidrop Combi Dispenser (Thermo Scientific). The assay plates were incubated for 4-5 hr at 37C to allow cell attachment to the well bottom, followed by the transfer of 23 nL compound or DMSO vehicle by a pintool work station (Kalypsys, San Diego, CA). After the assay plates were incubated overnight at 37C and 5% CO2, fluorescence intensities in the assay plates were measured by an Envision (PerkinElmer, Shelton, CT) plate reader using three labels for measuring blue, green and red fluorescence at […] 460, 535 and 590nm respectively.
# % is scaled to controls: 0 for no effect and ±100 for the full control effect.
SMILES,"fluorescence, % of fluorescent control",outcome
C[C@H]1O[C@@H](O[C@H]2CC[C@@]3(C)[C@H](CC[C@@H]4[C@@H]3C[C@@H](O)[C@]3(C)[C@@H](C5=CC(=O)OC5)CC[C@]43O)C2)C[C@H](O)[C@@H]1O[C@H]1C[C@H](O)[C@H](O[C@H]2C[C@H](O)[C@H](O[C@@H]3O[C@H](CO)[C@@H](O)[C@H](O)[C@H]3O)[C@@H](C)O2)[C@@H](C)O1,-0.281% (inactive),
NCc1cccc(C2CCN(C(=O)c3ccc(C#Cc4ccccc4F)o3)CC2)c1,0.0297% [at 91.3 µM] (inactive),
N[C@@H](Cc1ccc(O)c(O)c1)C(=O)O,0.119% (inactive),
COc1cc([C@@H]2c3cc4c(cc3[C@@H](O[C@@H]3O[C@@H]5CO[C@@H](C)O[C@H]5[C@H](O)[C@H]3O)[C@H]3COC(=O)[C@H]23)OCO4)cc(OC)c1O,,inactive
CC(O)(c1ccc(Cl)cc1)c1ccc(Cl)cc1,0.0337% [at 91.3 µM] (inactive),
CC[C@@H](C)CCCCC(=O)N[C@@H](CCNCS(=O)(=O)O)C(=O)N[C@H](C(=O)N[C@@H](CCNCS(=O)(=O)O)C(=O)N[C@H]1CCNC(=O)[C@H]([C@@H](C)O)NC(=O)[C@H](CCNCS(=O)(=O)O)NC(=O)[C@H](CCNCS(=O)(=O)O)NC(=O)[C@H](CC(C)C)NC(=O)[C@@H](CC(C)C)NC(=O)[C@H](CCNCS(=O)(=O)O)NC1=O)[C@@H](C)O (X3-[Dab(CH2SO3H)]T[Dab(CH2SO3H)][Dab][Dab(CH2SO3H)][dL]L[Dab(CH2SO3H)][Dab(CH2SO3H)]T; lactam 4-C),0.103% (inactive),
C[S+](C)CCC(N)C(=O)O (stereo not given),0.0299% (inactive),
CC[C@H](C)C(=O)O[C@H]1CCC=C2C=C[C@H](C)[C@H](CC[C@@H]3C[C@@H](O)CC(=O)O3)[C@H]21,-0.0765% (inactive),
CN=C(N)NCCC[C@H](N)C(=O)O,,inactive
O=C(O)[C@@H]1C[C@H](CP(=O)(O)O)CCN1,0.0958% (inactive),
COc1cc2c(c(OC)c1OC)-c1c(cc3c(c1OC)OCO3)C[C@@H](C)[C@](C)(O)C2,,inactive
COc1cc(NS(C)(=O)=O)ccc1Nc1c2ccccc2nc2ccccc12,-0.229% (inactive),
C[C@@H]1O[C@@H]1P(=O)(O)O,-0.335% (inactive),
NC(=O)[C@@H]1CCCN1C(=O)[C@H](Cc1cnc[nH]1)NC(=O)[C@@H]1CCC(=O)N1,0.0635% (inactive),
CC(=NCc1ccccc1)c1ccccc1O,-0.28% (inactive),
CCC(=O)OC(OP(=O)(CCCCc1ccccc1)CC(=O)N1C[C@H](C2CCCCC2)C[C@H]1C(=O)O)C(C)C (stereo not given in full),-0.437% (inactive),
CNCCC=C1c2ccccc2CCc2ccccc21,-0.054% (inactive),
CSCC[C@H](NC(=O)[C@H](Cc1ccc(OS(=O)(=O)O)cc1)NC(=O)[C@@H](N)CC(=O)O)C(=O)NCC(=O)N[C@@H](Cc1c[nH]c2ccccc12)C(=O)N[C@@H](CCSC)C(=O)N[C@@H](CC(=O)O)C(=O)N[C@@H](Cc1ccccc1)C(N)=O,,inactive
CCCCCCCCCCCCN1CCCC1=O,0.103% [at 91.3 µM] (inactive),
O=C1C2CC3CC1CC(O)(C3)C2,0.0633% (inactive),

SMILES,"fluorescence, % of fluorescent control",outcome
CC(C)(Oc1ccc(C2CCCc3ccccc32)cc1)C(=O)O (stereo not given),0.0335% (inactive),
O=C(Cn1cnnn1)N[C@@H]1C(=O)N2C(C(=O)O)=C(CSc3nncs3)CS[C@H]12,,inactive
O=[N+]([O-])c1ccc(O)c2ncccc12,0.115% (inactive),
CN(C)CCOc1ccc(/C(=C(/CCCl)c2ccccc2)c2ccccc2)cc1,,inactive
CO/N=C(\C(=O)N[C@@H]1C(=O)N2C(C(=O)[O-])=C(C[n+]3cccc4c3CCC4)CS[C@H]12)c1csc(N)n1,-0.243% (inactive),
CC(C)c1ccc2sc3ccccc3c(=O)c2c1,-0.695% [at 91.3 µM] (inactive),
CCCCCCCCCC(=O)NO,,inactive
CC(C)(COP(=O)(O)OP(=O)(O)OC[C@H]1O[C@@H](n2cnc3c(N)ncnc32)[C@H](O)[C@@H]1OP(=O)(O)O)C(O)C(=O)NCCC(=O)NCCS (stereo not given in full),0.139% (inactive),
CC1=C(/C=C/C(C)=C/C=C/C(C)=C/C=C/C=C(C)/C=C/C=C(C)/C=C/C2=C(C)CCCC2(C)C)C(C)(C)CCC1,0.1% (inactive),
C[N+]1(CCCCC[N+]2(C)CCCC2)CCCC1,-0.269% (inactive),
CCN1\C(=C/C=C/C=C/c2sc3ccccc3[n+]2CC)Sc2ccccc21,,inactive
O=P(O)(O)OP(=O)(O)OP(=O)(O)O,0.0512% (inactive),
CCCOC(=O)c1ccc(O)cc1,,inactive
C=CC1=C(C(=O)O)N2C(=O)[C@@H](NC(=O)/C(=N/OCC(=O)O)c3csc(N)n3)[C@H]2SC1 (stereo in doubt),-0.0152% [at 18.6 µM] (inactive),
O=C(N[C@H](CO)[C@H](O)c1ccc([N+](=O)[O-])cc1)C(Cl)Cl,,inactive
CN(C[C@@H](CC[N+]12CCC(C3CCCCC3)(CC1)CC2)c1ccc(Cl)c(Cl)c1)C(=O)c1cc(C(F)(F)F)cc(C(F)(F)F)c1,0.0098% [at 91.3 µM] (inactive),
COc1cc(/C=C/C(=O)CC(=O)/C=C/c2ccc(O)c(OC)c2)ccc1O,,inactive
N[C@@H](Cc1cnc[nH]1)C(=O)O,-0.0033% (inactive),
O=C1c2ccccc2C(=O)C1c1ccc(F)cc1,-0.978% (inactive),
C[N+](C)(C)CCOP(=O)(O)OP(=O)([O-])OC[C@H]1O[C@@H](n2ccc(N)nc2=O)[C@H](O)[C@@H]1O,,inactive
